# From PubChem BioAssay (NCATS)
# Values without a mark were called inactive. Results filed as inconclusive are left out. Activity calls are given as the source filed them. Unless noted, calls follow the shape of the dose curve; as a rule, active = well fitted curve in the direction sought with a large enough effect; inconclusive = small, poorly fitted or top-dose-only effect, or another doubt; inactive = no such curve, though single readings can be large; an effect the other way counts as inactive or inconclusive.
# Legend:
# [1] = molecular target: Lysosomal acid glucosylceramidase (Homo sapiens) (UniProt P04062); assay: Glucocerebrosidase-p2 (AID 348; in the data active = potency below about 10 µM; also: potency is read from the fitted curve at half-maximal effect); conditions: purified GBA, blue fluorogenic substrate, 40 min
# In short: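 Normal human glucocerebrosidase (0.2 nM) with blue fluorogenic substrate (80 uM final) in citrate/phosphate pH 5.9 with 10mM sodium taurocholate, 0.01% tween-20; 40 min RT, NaOH/glycine stop; fluorescence Ex 365/Em 440; AC50 from a titration from 0.6 nM upwards.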
# [2] = AP1 Signaling Pathway (AID 357; active = well fitted curve in either direction with a large enough effect, not every such curve was filed as active;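 also: ME-180 reporter cells stimulated with EGF at its EC50 level; % is scaled to controls: 0 for no effect and ±100 for the full control effect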); conditions: ME-180 AP-1-bla reporter, EGF-induced, beta-lactamase ratio, 5 h; at 7.69 µM (top of the series) unless noted
# In short: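 First, ME-180 AP-1-bla cells were cultured overnight at 37 °C in low-serum Opti-MEM. Next, titrated compounds with EC50 EGF were incubated 5 hours. Finally, CCF4 was added for 2.5 hours and the 460/530 nm ratio recorded.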
# [3] = molecular target: Cytochrome P450 1A2 (Homo sapiens) (UniProt P05177); assay: p450-cyp1a2 (AID 410; calls by dose curve; also: potency is read from the fitted curve at half-maximal effect;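 as to activity change, negative = inhibition: -100% = full effect of reference inhibitor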); conditions: recombinant CYP1A2, luciferin-ME demethylation, luminescence; series mostly up to 57 µM
# In short: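 Luminescent demethylation readout: Luciferin-ME (100uM, equal to Km) turned over by 20nM CYP1A2 for 60 min at room temperature after NADPH regeneration addition, following 10 min compound preincubation. Normalization used 57 uM furafylline as full inhibition.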
# [4] = Stat Signaling Pathway (AID 446; active = well fitted curve in either direction with a large enough effect, not every such curve was filed as active;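 also: ME-180 cervical cancer cells given 40 pM IL-6 alongside compound; SIE-controlled beta-lactamase reporter measured as 460/530 nm FRET emission ratio; % is scaled to controls: 0 for no effect and ±100 for the full control effect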); conditions: ME-180 (cervical carcinoma) SIE beta-lactamase reporter, IL-6 stimulated, 5 h; at 7.69 µM (top of the series) unless noted
# In short: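 Emission at 460 and 530 nm (excitation 405 nm) reports SIE-controlled beta-lactamase in ME-180 cells. Cells received compound with 40 pM IL-6 for 5 hrs at 37 C; data scaled between 300 pM IL-6 and 125 nM JAK-inhibitor controls.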
# [5] = molecular target: Glucocorticoid receptor (Homo sapiens) (UniProt P04150); assay: GR-EFC Redistribution (AID 451; calls by dose curve; also: potency is read from the fitted curve at half-maximal effect); conditions: CHO-K1 GR-EFC translocation, beta-gal luminescence, 2 h
# In short: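 CHO-K1 cells stably expressing nuclear-localized β-gal enzyme acceptor and GR fused C-terminally to the enzyme donor fragment; ligand-driven nuclear translocation restores β-gal by complementation. Compounds titrated up to 46 uM final, 2 h at 37 °C; luminescence read.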
# [6] = molecular target: 3',5'-cyclic-AMP phosphodiesterase 4B (Homo sapiens) (UniProt Q07343); assay: qHTS Assay for Inhibitors of PDE-IV (AID 607; active = well fitted activation curve with a large enough effect in the main read-out, with a control signal flat, not every such curve was filed as active; also: % of control where 0% means no effect); conditions: HEK293 ACTOne CNG channel cells, membrane potential fluorescence; series mostly up to 22.9 µM
# In short: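 The readout is membrane depolarisation from a cAMP-sensing CNG channel, detected with a potential dye at ex 535/em 590. Cells were HEK293-derived (endogenous PDE-IV) at 1000 cells/well, titrated up to 22.9 uM final.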
# [7] = Primary qHTS for small molecule stabilizers of the endoplasmic reticulum resident proteome: Secreted ER Calcium Modulated Protein (SERCaMP) assay (AID 1508630); conditions: SH-SY5Y GLuc-SERCaMP (Gaussia luciferase released on ER calcium loss) secretion, thapsigargin, luminescence; series mostly up to 38.4 µM; also: % is scaled to controls: 0 for no effect and ±100 for the full control effect
# In short: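 The SH-SY5Y reporter protocol was run at 3 concentrations up to 38.3 uM (primary) or 11 concentrations (follow-up): 16 h compound, 100 nM thapsigargin for 4 h, then extracellular luciferase luminescence.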
# [8] = molecular target: Glucocorticoid receptor (Homo sapiens) (UniProt P04150); assay: GR-GFP Redistribution (AID 450;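 active = compounds whose dose series gives a full or clear partial fitted curve of increased nuclear translocation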; also: potency is read from the fitted curve at half-maximal effect); conditions: U2OS GR-GFP nuclear translocation, laser cytometry, 2 h
# [9] = molecular target: Mitogen-activated protein kinase 10 (Mus musculus) (UniProt Q61831); assay: JNK3 AlphaScreen Assay (AID 530; active = well fitted curve in either direction with a large enough effect, not every such curve was filed as active;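 also: kinase came from lysate of stimulated human HepG2 cells; signal reports phosphorylation of biotinylated GST-cJun 1-79 at Ser73 with 10 µM ATP; % is scaled to controls: 0 for no effect and ±100 for the full control effect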); conditions: JNK3 lysate, c-Jun phosphorylation; series mostly up to 57.1 µM
# In short: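 Phosphorylation of biotinylated GST-cJun(1-79) at Ser73 is measured by AlphaScreen proximity luminescence. Enzyme is JNK3 in HepG2 lysates activated with interleukin-1beta and tumor necrosis factor alpha; ATP is 10 uM final.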
# [10] = molecular target: Cytochrome P450 3A4 (Homo sapiens) (UniProt P08684); assay: qHTS Assay for Inhibitors and Substrates of Cytochrome P450 3A4 (AID 884); conditions: recombinant CYP3A4, Luciferin-PPXE luminescence; series mostly up to 57.1 µM; also: nearly all actives have a fitted effect of over 50% in size; also: potency is read from the fitted curve at half-maximal effect
# In short: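 Luminescent readout of luciferin produced by CYP3A4 (20 nM) dealkylation of Luciferin-PPXE, 25 uM (its KM). NADPH-driven reaction ran 60 min at RT after 10 min compound preincubation; data scaled to 57 uM ketoconazole as 100% inhibition.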
# [11] = molecular target: Cytochrome P450 3A4 (Homo sapiens) (UniProt P08684); assay: qHTS Assay for Activators of Cytochrome P450 3A4 (AID 885); conditions: recombinant CYP3A4, Luciferin-PPXE luminescence, 60 min; series mostly up to 57.1 µM; also: nearly all actives have a fitted effect of over 65% in size; also: potency is read from the fitted curve at half-maximal effect
# In short: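 Activators are scored by enhanced luminescence from CYP3A4 conversion of luciferin-PPXE (25uM, equal to KM) to luciferin, after 60 min at RT with an NADPH-regenerating system.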
# [12] = Confirmation and Secondary Assay for Modulators of Hemoglobin Beta Chain Splicing at IVS2 654 locus (AID 910); conditions: HeLa EGFP-654 splicing reporter, GFP fluorescence, 48 h; series mostly up to 38.3 µM;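 also: per-well total GFP intensity by laser scanning cytometry after 2-day treatment; % of control where 0% means no effect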
# In short: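 HeLa cells stably carrying EGFP interrupted by mutant beta-globin IVS2-654 intron (CMV-driven) were treated with compound for 2 days at 37C; corrected splicing was scored as total peak GFP intensity per well (488 nm excitation, 500-520 nm emission).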
# [13] = Confirmation and Secondary Assay for Modulators of Hemoglobin Beta Chain Splicing at IVS2 705 locus (AID 930); conditions: HeLa EGFP-705 splicing reporter, GFP fluorescence, 48 h; series mostly up to 38.3 µM;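 also: HeLa cells stably expressing the EGFP-705 splicing reporter; GFP fluorescence per well restored by corrected splicing of the IVS2-705 intron in EGFP; % of control where 0% means no effect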
# In short: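 Secondary splice-site specificity test uses HeLa expressing CMV-driven EGFP interrupted by IVS2-705; cells were treated 2 days at 37C with 500 nM antisense PNA as positive control.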
# [14] = molecular target: Ubiquitin carboxyl-terminal hydrolase 1 (Homo sapiens) (UniProt O94782); assay: Inhibitors of USP1/UAF1: Pilot qHTS (AID 504865); conditions: purified USP1/UAF1, Ub-rhodamine cleavage fluorescence; series mostly up to 54.9 µM;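 also: rhodamine fluorescence freed from ubiquitin-rhodamine substrate followed over time; top concentration of the series differs between compounds; % is scaled to controls: 0 for no effect and ±100 for the full control effect; nearly all actives have a fitted effect of over 35% in size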
# In short: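 USP1/UAF1 complex (1nM) preincubated with compound 15 min at room temperature, then Ub-Rho substrate (150nM final) added. Fluorescence read kinetically at 480/540 nm, 6 reads every 60 seconds. Buffer: 50mM HEPES pH 7.8, 0.5mM EDTA, 0.1 mg/ml BSA, 1mM TCEP, 0.01% Tween-20.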
# [15] = NFAT Signaling Pathway (AID 444; active = well fitted curve in either direction with a large enough effect, not every such curve was filed as active); conditions: Jurkat NFAT-bla M1, carbachol, beta-lactamase ratio, 5 h; at 7.69 µM (top of the series) unless noted
# In short: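 Jurkat cells carrying an NFAT-driven β-lactamase reporter and co-transfected muscarinic M1 receptor were treated with compound plus carbachol (1 uM final, an EC50 level) for 5 h at 37 °C. CCF4 loading followed for 1 h at RT; 460/530 nm ratio gave %activity.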
# [16] = molecular target: Cytochrome P450 2D6 (Homo sapiens) (UniProt P10635); assay: qHTS Assay for Inhibitors and Substrates of Cytochrome P450 2D6 (AID 891); conditions: recombinant CYP2D6, luciferin-ME EGE luminescence; series mostly up to 57.1 µM; also: potency is read from the fitted curve at half-maximal effect; nearly all actives have a fitted effect of over 60% in size
# In short: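 Luminescent read-out of luciferin formed by 5 nM human CYP2D6 demethylating 30 uM Luciferin-ME EGE (Km level) over 60 min at room temperature after NADPH regeneration addition. Data normalized to full inhibition by 1.43 uM quinidine.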
# [17] = molecular target: Cytochrome P450 2C19 (Homo sapiens) (UniProt P33261); assay: qHTS Assay for Inhibitors and Substrates of Cytochrome P450 2C19 (AID 899); conditions: recombinant CYP2C19, luciferin-H EGE luminescence; series mostly up to 57.1 µM; also: % is scaled to controls: 0 for no effect and ±100 for the full control effect; nearly all actives have a fitted effect of over 60% in size
# In short: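 In 50mM KPO4, the reaction held 5nM enzyme and KM-level (10uM) Luciferin-H EGE; it ran 60 min at 37C after NADPH regeneration and a 10 min compound preincubation. Luminescence values were scaled to 57uM ketoconazole as complete inhibition.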
# Cytochrome P450 1A2 (Homo sapiens), sequence (P05177 whole entry, looked up): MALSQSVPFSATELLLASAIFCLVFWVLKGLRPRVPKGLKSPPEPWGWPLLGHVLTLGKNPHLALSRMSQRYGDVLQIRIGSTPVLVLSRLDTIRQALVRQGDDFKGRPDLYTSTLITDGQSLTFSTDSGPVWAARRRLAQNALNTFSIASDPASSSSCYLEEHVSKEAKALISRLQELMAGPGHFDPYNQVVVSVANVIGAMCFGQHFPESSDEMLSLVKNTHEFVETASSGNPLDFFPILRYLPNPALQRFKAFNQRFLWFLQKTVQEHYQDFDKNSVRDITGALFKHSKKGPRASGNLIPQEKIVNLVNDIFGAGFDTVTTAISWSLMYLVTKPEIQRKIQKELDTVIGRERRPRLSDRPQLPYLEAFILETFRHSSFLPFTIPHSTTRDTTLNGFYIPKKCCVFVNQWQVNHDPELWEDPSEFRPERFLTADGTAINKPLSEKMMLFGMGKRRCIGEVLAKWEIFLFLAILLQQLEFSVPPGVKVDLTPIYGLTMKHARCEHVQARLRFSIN
# Lysosomal acid glucosylceramidase (Homo sapiens), sequence (P04062 whole entry, looked up): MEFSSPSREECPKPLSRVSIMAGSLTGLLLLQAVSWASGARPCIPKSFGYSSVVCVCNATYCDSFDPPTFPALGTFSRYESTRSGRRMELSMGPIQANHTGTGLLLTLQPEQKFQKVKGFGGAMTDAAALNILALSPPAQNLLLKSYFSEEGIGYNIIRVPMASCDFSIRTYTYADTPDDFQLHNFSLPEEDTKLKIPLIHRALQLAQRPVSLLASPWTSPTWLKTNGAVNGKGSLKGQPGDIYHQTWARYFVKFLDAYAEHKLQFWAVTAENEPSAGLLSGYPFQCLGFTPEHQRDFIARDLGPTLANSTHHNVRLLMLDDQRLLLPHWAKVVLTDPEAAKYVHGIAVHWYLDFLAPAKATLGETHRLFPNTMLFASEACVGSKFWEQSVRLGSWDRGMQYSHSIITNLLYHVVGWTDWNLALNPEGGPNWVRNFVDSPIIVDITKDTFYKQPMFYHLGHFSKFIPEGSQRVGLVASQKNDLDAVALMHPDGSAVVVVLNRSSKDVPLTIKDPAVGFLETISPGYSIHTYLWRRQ
# Cytochrome P450 3A4 (Homo sapiens), sequence (P08684 whole entry, looked up): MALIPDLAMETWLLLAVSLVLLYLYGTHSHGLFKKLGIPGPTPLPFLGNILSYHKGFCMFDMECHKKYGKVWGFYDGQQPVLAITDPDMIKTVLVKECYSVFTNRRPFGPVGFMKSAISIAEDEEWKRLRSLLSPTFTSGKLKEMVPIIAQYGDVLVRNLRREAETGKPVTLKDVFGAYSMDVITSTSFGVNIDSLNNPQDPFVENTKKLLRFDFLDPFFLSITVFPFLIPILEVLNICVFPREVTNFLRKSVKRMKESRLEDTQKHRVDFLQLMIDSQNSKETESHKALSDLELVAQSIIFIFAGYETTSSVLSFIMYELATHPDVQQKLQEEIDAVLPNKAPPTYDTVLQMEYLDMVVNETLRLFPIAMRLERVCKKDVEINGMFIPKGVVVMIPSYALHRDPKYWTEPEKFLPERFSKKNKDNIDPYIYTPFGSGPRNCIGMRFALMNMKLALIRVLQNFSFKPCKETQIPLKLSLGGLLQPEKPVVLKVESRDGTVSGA
# Glucocorticoid receptor (Homo sapiens), sequence (P04150 whole entry, looked up, the tested form may be a part): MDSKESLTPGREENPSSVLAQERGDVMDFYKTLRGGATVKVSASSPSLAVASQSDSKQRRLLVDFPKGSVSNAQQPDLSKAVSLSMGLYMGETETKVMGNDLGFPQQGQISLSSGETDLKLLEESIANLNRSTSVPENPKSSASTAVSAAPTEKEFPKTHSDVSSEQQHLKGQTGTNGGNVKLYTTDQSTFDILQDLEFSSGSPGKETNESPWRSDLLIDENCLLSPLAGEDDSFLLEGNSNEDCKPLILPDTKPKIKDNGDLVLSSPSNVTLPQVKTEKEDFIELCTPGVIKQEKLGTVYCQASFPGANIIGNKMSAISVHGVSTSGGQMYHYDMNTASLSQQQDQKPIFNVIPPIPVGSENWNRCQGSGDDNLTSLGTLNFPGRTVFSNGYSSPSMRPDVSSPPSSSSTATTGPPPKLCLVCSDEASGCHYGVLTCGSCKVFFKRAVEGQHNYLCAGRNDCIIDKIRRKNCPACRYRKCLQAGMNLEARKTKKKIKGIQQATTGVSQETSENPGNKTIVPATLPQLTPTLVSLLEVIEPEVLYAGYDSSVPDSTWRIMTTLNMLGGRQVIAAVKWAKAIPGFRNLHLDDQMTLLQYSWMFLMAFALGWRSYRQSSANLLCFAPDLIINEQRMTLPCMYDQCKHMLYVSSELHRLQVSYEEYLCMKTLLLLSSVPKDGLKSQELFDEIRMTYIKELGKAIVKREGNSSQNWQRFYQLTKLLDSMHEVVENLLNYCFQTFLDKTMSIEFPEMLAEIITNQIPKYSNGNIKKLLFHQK
# 3',5'-cyclic-AMP phosphodiesterase 4B (Homo sapiens), sequence (Q07343 whole entry, looked up): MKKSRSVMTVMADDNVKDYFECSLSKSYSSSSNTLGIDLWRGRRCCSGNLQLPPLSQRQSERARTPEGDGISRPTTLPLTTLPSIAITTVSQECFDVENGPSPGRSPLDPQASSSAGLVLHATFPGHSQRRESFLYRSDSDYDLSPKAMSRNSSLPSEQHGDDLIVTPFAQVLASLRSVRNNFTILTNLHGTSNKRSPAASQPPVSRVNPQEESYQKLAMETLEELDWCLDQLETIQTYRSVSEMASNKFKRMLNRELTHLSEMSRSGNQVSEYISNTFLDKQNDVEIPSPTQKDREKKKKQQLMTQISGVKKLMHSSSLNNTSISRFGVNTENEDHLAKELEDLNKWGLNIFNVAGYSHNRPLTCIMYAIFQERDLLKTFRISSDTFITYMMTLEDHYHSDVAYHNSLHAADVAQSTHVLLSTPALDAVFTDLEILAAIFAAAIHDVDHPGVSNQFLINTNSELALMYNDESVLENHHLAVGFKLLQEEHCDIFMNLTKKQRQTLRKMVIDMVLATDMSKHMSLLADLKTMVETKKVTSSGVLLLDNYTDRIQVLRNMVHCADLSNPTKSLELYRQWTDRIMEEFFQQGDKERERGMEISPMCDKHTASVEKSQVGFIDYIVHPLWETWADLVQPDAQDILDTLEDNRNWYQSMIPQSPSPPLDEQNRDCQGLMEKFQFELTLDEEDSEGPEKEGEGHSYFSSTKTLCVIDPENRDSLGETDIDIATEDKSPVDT
# Cytochrome P450 2C19 (Homo sapiens), sequence (P33261 whole entry, looked up): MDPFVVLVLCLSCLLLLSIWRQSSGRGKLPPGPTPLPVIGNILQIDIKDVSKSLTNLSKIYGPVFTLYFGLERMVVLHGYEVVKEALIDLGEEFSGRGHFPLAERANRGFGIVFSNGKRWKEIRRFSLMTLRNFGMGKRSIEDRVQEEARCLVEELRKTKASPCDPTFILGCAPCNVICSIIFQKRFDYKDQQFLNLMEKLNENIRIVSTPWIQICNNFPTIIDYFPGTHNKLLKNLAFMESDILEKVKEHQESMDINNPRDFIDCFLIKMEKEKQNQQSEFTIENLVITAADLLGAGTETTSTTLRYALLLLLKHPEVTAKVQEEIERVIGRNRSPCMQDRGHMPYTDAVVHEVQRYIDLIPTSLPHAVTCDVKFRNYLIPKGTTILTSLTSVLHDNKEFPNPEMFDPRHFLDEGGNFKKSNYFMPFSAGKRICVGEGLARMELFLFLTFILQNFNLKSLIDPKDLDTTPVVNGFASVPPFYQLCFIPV
# Cytochrome P450 2D6 (Homo sapiens), sequence (P10635 whole entry, looked up): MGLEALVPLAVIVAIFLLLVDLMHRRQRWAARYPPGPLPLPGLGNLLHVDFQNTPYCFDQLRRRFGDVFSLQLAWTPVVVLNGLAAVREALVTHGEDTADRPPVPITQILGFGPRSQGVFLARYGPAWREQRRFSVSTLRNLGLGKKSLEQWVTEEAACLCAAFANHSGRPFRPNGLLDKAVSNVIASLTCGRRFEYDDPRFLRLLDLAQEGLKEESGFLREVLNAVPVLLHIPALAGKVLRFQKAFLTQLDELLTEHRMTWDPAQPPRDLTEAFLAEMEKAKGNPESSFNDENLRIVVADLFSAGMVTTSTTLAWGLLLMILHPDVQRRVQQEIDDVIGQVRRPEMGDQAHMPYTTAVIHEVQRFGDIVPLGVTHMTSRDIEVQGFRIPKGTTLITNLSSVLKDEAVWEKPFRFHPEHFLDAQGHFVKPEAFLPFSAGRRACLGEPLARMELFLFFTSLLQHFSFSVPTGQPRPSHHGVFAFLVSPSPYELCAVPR
# Ubiquitin carboxyl-terminal hydrolase 1 (Homo sapiens), sequence (O94782 whole entry, looked up): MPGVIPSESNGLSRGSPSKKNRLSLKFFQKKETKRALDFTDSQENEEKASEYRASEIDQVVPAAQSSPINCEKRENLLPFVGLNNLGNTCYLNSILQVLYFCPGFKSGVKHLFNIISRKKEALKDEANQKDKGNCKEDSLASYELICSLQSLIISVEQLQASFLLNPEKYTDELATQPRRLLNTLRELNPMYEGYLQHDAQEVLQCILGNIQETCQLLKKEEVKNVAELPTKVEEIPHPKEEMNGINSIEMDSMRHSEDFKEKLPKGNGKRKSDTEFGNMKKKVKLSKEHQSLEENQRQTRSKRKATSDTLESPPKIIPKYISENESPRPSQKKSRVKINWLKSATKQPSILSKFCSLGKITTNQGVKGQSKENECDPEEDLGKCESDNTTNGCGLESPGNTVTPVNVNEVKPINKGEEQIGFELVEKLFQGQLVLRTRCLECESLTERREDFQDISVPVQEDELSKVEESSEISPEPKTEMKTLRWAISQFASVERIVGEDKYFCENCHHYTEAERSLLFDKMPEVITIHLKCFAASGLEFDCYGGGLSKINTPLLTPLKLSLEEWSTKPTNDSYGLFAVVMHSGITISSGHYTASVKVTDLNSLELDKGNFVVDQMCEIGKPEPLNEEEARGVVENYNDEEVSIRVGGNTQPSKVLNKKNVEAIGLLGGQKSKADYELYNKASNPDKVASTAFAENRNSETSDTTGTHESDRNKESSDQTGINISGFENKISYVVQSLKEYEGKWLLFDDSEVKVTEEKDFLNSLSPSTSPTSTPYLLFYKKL
SMILES,Potency [1],"activity change, negative = inhibition [2]",Potency [3],"activity, negative = inhibition [4]",Potency [5],Potency [6],outcome [7],Potency [8],Potency [9],Potency [10],Potency [11],Potency [12],outcome [13],Potency [14],"activity change, negative = inhibition [15]",Potency [16],Potency [17]
COC(=O)N1CCC2(CC1)CCN(c1ccncc1)CC2,> 11.4 µM,6.46%,inactive,20.2%,> 46 µM,inactive,inactive,,,,,,,,,,
Cc1cnc(CNc2nc(-c3ccc4c(c3)OCO4)nc3ccccc23)cn1,> 11.4 µM,-3.88%,2 µM (active),,> 46 µM,,inactive,> 46 µM,inactive,0.794 µM (active),inactive,inactive,inactive,inactive,,,
COc1cccc(Cn2c(=O)c(C)nc3cnc(N4CCOCC4)nc32)c1,> 11.4 µM,-24.9%,,-1.29%,> 46 µM,,inactive,> 9.22 µM,inactive,,,,,,2.68%,,
COC(=O)N1CCC2(CC1)CCN(c1ccccn1)CC2,> 11.4 µM,-8.66%,inactive,-8.24%,> 46 µM,inactive,inactive,,inactive,inactive,20 µM (active),,,,,,
Cn1cccc1C(=O)N1CCC2(CCCN(c3ccccn3)C2)CC1,> 11.4 µM,-9.86%,20 µM (active),-6.89%,> 46 µM,inactive,inactive,,inactive,,inactive,,,,,,
CC(=O)N1CCC2(CC1)CCN(C(c1ccccc1)c1ccccc1)CC2,> 11.4 µM,-6.19%,inactive,-5.71%,> 46 µM,inactive,inactive,,inactive,inactive,25.1 µM (active),,,,,7.94 µM (active),
O=S(=O)(c1ccccc1)N1CCC2(CCCN(Cc3nccs3)C2)CC1,> 11.4 µM,-17.2%,inactive,-1.51%,> 46 µM,inactive,inactive,,inactive,3.16 µM (active),inactive,,,,,,inactive
